In PubChem BioAssay AID371 (SRMLSC, 2006):
In all, about 3,300 compounds went through this assay and about 280 (8.5%) were called active. Only a selection was taken, and actives are over-represented in it overall. Values without a mark were called inactive.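 Rule for the calls: active = mean growth inhibition over the two runs of 50% or more; inactive = mean growth inhibition under 50%.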

Experiment: A549 NSCLC cell proliferation inhibitors – ATP luminescence, human non-small cell lung line, primary screen (AID 371);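 note: compound exposure lasted 72 h before the ATP read; 0% = untreated cell signal and 100% = no luminescence left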
Conditions: at 10 µM, active compounds read high

Row | Structure (SMILES) | growth inhibition
1 | COc1ccc(C2=Nn3c(nnc3-c3cccnc3)SC2)cc1OC | 25%
2 | COc1cccc(N2CCN(c3ncnc4c3[nH]c3ccc(F)cc34)CC2C)c1 (stereo unspecified) | 93% (active)
3 | CN1CCc2c(C#N)c(N3CCCCC3)nc(NCc3ccccc3)c2C1 | 90.4% (active)
4 | COc1ccc(C2/C(=C(/O)c3cnn(-c4ccccc4)c3C)C(=O)C(=O)N2CCN(C)C)cc1OC (stereo unspecified) | 7.72%
5 | CC1(C)Cc2nc3sc4c(N(CCO)CCO)ncnc4c3cc2CO1 | 2.92%
6 | COc1cccc(/C(O)=C2\C(=O)C(=O)N(c3ccccn3)C2c2ccccc2OC)c1 (stereo unspecified) | 6.79%
7 | Cc1cccc(C)c1NC(=O)C1CCCCN1C (stereo unspecified) | -1.85%
8 | Cc1cc(/C(O)=C2\C(=O)C(=O)N(CCN(C)C)C2c2ccncc2)ccc1OCc1ccccc1 (stereo unspecified) | 2.4%
9 | CC1(C)Cc2c(c(-c3ccco3)[nH]c(=O)c2C#N)CS1 | 0.57%
10 | COc1cccc(NC(=O)CSC2=C(C#N)C(c3ccco3)C3=C(CCCC3=O)N2)c1 (stereo unspecified) | 60.1% (active)
11 | COc1ccc(N(CN2C(=O)C3C4C=CC(C4)C3C2=O)C(=O)c2ccco2)cc1 (stereo unspecified) | 4.02%
12 | Cc1ccc2[nH]c3c(c2c1)CN(C(=O)CN1CCCc2ccccc21)CC3 | 69% (active)
13 | Cc1nnc2n(Cc3ccccc3)c(=O)c3c4c(sc3n12)CN(Cc1ccccc1)CC4 | 40.6%
14 | NC(=O)c1ccccc1OCCOCCOCCOc1ccccc1C(N)=O | 4.77%
15 | CN(C)CCCOC(=O)C1c2ccccc2Oc2ccccc21 | 8.41%
16 | N#CC1=C(N)N(c2ccccc2)C(c2ccccc2)C1(C#N)C#N (stereo unspecified) | 21.4%
17 | O=C(O)CC(NCc1ccco1)C(=O)OCC1CCCO1 (stereo unspecified) | 0.9%
18 | CCOC(=O)C1=C(C)NC(C)=C(C(=O)OC)C1c1cccc([N+](=O)[O-])c1 (stereo unspecified) | 52.7% (active)
19 | Cc1ccc(C(=O)C2=C(O)C(=O)N(c3ncccn3)C2c2ccc(Cl)cc2)o1 (stereo unspecified) | -6.83%
20 | C[C@]12CC[C@@H]3c4ccc(O)cc4CC[C@H]3[C@@H]1CCC2=O | 14.8%
21 | Cc1nnc(SCC(=O)N2CCC(C(N)=O)CC2)s1 | -21.6%
22 | CC1(C)Cc2c(C#N)c(N3CCN(C(=O)c4ccco4)CC3)nc(Cc3ccccc3)c2CO1 | 72.3% (active)
23 | Cn1c(=O)c2c(nc(NCc3ccco3)n2Cc2ccc(Cl)cc2Cl)n(C)c1=O | 0.48%
24 | Cc1ccc(OCC(=O)N(C)CCc2ccccn2)cc1 | -1.84%
25 | CCSc1nc(N)c(C#N)c(-c2ccccc2Cl)c1C#N | 3.11%
26 | Cn1c(=O)c2c(nc(NCc3ccc4c(c3)OCO4)n2Cc2ccccc2)n(C)c1=O | 67.4% (active)

Row | Structure (SMILES) | growth inhibition
27 | Cc1cc(C)c2c(N)c(C(=O)c3ccccc3)oc2n1 | 19.9%
28 | Cc1cc(=O)[nH]c(COc2ccccc2)n1 | 6.76%
29 | COc1ccccc1-c1cc(-c2cc(Cl)ccc2O)n[nH]1 | 15%
30 | Cn1c(=O)c2c(nc(Oc3ccc4c(c3)OCO4)n2Cc2ccc(Br)cc2)n(C)c1=O | 38%
31 | COc1ccc(C(=O)c2ccc(N3CCOCC3)cc2)c(OC)c1 | 44.9%
32 | Cc1nn(CC(=O)N2CCOCC2)c(=O)c2ccccc12 | 2.14%
33 | c1coc(CNc2ncnc3ccccc23)c1 | 23.6%
34 | CCCc1cc(-n2ccnc2C)n2c(nc3ccccc32)c1C#N | -0.15%
35 | COCCCN1C(=O)C(O)=C(C(=O)c2ccco2)C1c1ccc(Br)cc1 (stereo unspecified) | 2.73%
36 | O=C1c2ccccc2C(=O)N1CC1c2ccccc2CCN1C(=O)N1CCOCC1 (stereo unspecified) | 5.08%
37 | Cn1c(N2CCN(c3ccccn3)CC2)nc2c1c(=O)n(Cc1ccccc1Cl)c(=O)n2C | 7.18%
38 | CC(C)C1C(C#N)=C(N)Oc2n[nH]c(C(C)(C)C)c21 (stereo unspecified) | -3.11%
39 | N#Cc1nc(-c2ccccc2Cl)oc1N1CCCCC1 | 25.2%
40 | CCCCc1nc(NCCNC(=O)c2ccco2)c(C#N)c2c1CSC(C)(C)C2 | 56.1% (active)
41 | CCN(CC)C(=O)c1ccc(O)c(OC)c1 | -6.2%
42 | CCn1cc(C(=O)NCC2CCCO2)c(=O)c2cc(F)c(N3CCN(C)CC3)cc21 (stereo unspecified) | -0.9%
43 | CC1CCN(c2[nH]c(=S)c(C#N)c3c2CCCC3)CC1 | 56% (active)
44 | N#CC1=C(N)C(C#N)(C#N)[C@H](c2ccncc2)[C@H]2CN(C(=O)OCc3ccccc3)CC=C12 | 57.7% (active)
45 | CC(C)COC(=O)CCNc1n[nH]c(=O)[nH]c1=O | 2.08%
46 | Cc1c(C)n(C(=O)CSc2nccn2C)c2ccccc12 | -7.69%
47 | COC(=O)c1ccc(C(=O)OC)c(NC(=O)c2cc3ccccc3o2)c1 | 5.58%
48 | CSC(=Nc1ccccc1)C1=C(O)COC1=O | 3.6%
49 | c1ccc(C2Nc3ccccc3-c3nc4ccccc4n32)nc1 (stereo unspecified) | 26%
50 | COc1ccc(NC(=O)Nc2cccc(C(=O)N3CCOCC3)c2)cc1OC | 1.01%
51 | Cc1ccc(N2C(=O)C3ON(c4ccccc4)C(c4ccncc4)C3C2=O)cc1 (stereo unspecified) | 7.22%
